Compound activity from PubChem BioAssay.
Not all results are given here.
aSyn 5UTR act: Activators via SNCA 5'UTR binding, MLPCN; alpha-synuclein 5'UTR reporter, activators screen; activity score, % (tested at 7.5 µM), hits read low; actives 7.1% (n = 300,000); in the data active = activity score below about -60%
The depositor's hits bear a star.

SMILES	aSyn 5UTR act
CCOc1ccc(-c2cn(-c3ccc(OC)cc3)c(SC)n2)cc1	-147*
C#CCOCCOCCOCCNc1nc(N2CCN(C(=O)CCCCCCCCCCNC(=O)[C@H](CCCCN)n3cc(CCCC(=O)O)nn3)CC2)nc(N2CCN(C(=O)CCCCCCCCCCNC(=O)[C@H](CCCCN)n3cc(CCCC(=O)O)nn3)CC2)n1	-112*
CC(C)(C)c1nnc(NC(=S)Nc2ccccc2)s1	-167*
C#CCOCCOCCOCCNc1nc(N2CCN(C(=O)CCCCCCCCCCNC(=O)Cn3cc(C[C@@H](C)O)nn3)CC2)nc(N2CCN(C(=O)CCCCCCCCCCNC(=O)[C@H](CCCN=C(N)N)n3cc(C[C@@H](C)CC)nn3)CC2)n1	-85*
CN(C)/C=N/c1cnc(C(=O)c2ccc(Cl)cc2)n1C	-202*
COc1ccc(-c2nnc(SC(C)C(=O)Nc3cccc(Cl)c3)o2)cc1 (stereo not given)	-160*
NC(=O)c1ccccc1NC(=O)/C=C/c1c(Cl)cccc1Cl	-189*
CNc1cccc2c1C(=O)c1ccccc1C2=O	-119*
Nc1ccc2oc(-c3ccccn3)nc2c1	-133*
Cn1nc(C(F)(F)F)cc1-c1ccc(S(N)(=O)=O)s1	-123*
CCOC(=O)c1ccc(-c2ccc3c(c2)CCC3)nc1C	-99*
O=C(O)c1ccc(N/N=C/c2ccc(-c3ccccc3)cc2)cc1	-78*
c1ccc(-c2noc(COc3ccc4c(c3)OCO4)n2)cc1	-192*
Cc1cc(C(F)(F)F)c2c(N)c(C(=O)Nc3cc(C)on3)sc2n1	-125*
CCSc1nnc(NC(=O)c2ccc3c(c2)OCO3)s1	-94*
CN(C)/N=C/C=C1\CCC/C(=C/c2cccs2)C1=O	-173*
COc1cccc(/C=N/Nc2nc(C)cc(=O)[nH]2)c1OC	-79*
Cc1ccc2nc3ccc(N4CCN(C)CC4)nn3c(=O)c2c1	-137*
O=C(N/N=C/c1ccc(OC(=O)c2cccs2)cc1)c1ccccn1	-98*
CCCC(=O)Nc1ccc2nc(SCC(=O)Nc3ccc(N4CCOCC4)c(Cl)c3)sc2c1	-150*
Cc1cc(O)c(NC(=O)c2ccc(Br)o2)cc1C	-178*
C=C(C)CN(CC)C(=O)CCc1nnc(CCCc2ccccc2)o1	-150*
Cc1cc(C)nc(N/N=C/c2ccccc2OCc2ccc(Br)cc2)n1	-144*
COc1ccc(C(=O)Nc2ccc3cn[nH]c3c2)c(OC)c1	-99*
O=C(Nc1nc2ccccc2s1)Nc1ccc(F)cc1F	-119*
SMILES	aSyn 5UTR act
O=C1C(CSCc2ccccc2)NC(=S)N1c1ccccc1 (stereo not given)	-68*
COc1ccc(C2OC(=O)CC2C(=O)NCc2ccc(Cl)cc2)cc1OC (stereo not given)	-78*
Cc1cc(NC(=O)C2CC2)ncc1NC(=O)c1ccccn1	-93*
O=C(N/N=C/C=C/c1ccccc1)c1cccs1	-156*
c1ccc(-c2csc(N3CCSCC3)n2)cc1	-90*
O=C(Nc1ccc(CN2CCCCC2)cc1)Nc1ccccc1Cl	-90*
CCc1ccc2c(c1)C1(C(=O)N2)N2CCCC2C(C(=O)c2ccc3ccccc3c2)C12C(=O)Nc1ccccc12 (stereo not given)	-127*
CCN1C(=O)N/C(=C/c2cc(C)n(Cc3ccccc3)c2C)C1=O	-63*
Cc1ccnc(SCc2nc3ccccc3s2)n1	-181*
O=C(Cc1csc(Nc2nc(=S)[nH]c3ccccc23)n1)NCCCN1CCN(c2ccccc2F)CC1	92
CS(=O)(=O)c1cnc2c(-c3ccsc3)cnn2c1N	-85*
Nc1ccc2nc(-c3ccccc3)cnc2c1	-76*
CS(=O)Cc1cc(Sc2ccccc2)nc(-c2cccnc2)n1 (stereo not given)	-66*
CCOc1ccc(Nc2c3ccccc3nc3ccccc23)cc1	-94*
S=c1sc2c(Cl)ncnc2n1-c1ccccc1	93
O=C(Nc1cccc(O)c1)c1ccc(S(=O)(=O)N2CCCCCC2)cc1	-68*
O=C1S/C(=C\c2ccc(N3CCOCC3)o2)C(=O)N1c1ccccc1	-96*
Nc1nc(N2CCN(c3ccccn3)CC2)nc2ccccc12	-118*
Cc1ccc2c(COC(=O)C34CC5CC(CC(C5)C3)C4)cc(=O)oc2c1	-152*
NS(=O)(=O)c1cccc(NC(=O)c2cc3ccccc3o2)c1	-71*
N#C/C(=C\c1ccc(N2CCOCC2)o1)C(=O)Nc1ccc(O)cc1	-101*
Fc1ccc2nc(N3CCOCC3)sc2c1	-131*
Nc1nc(Cl)nc2c1ncn2[C@H]1C[C@H](O)[C@@H](CO)O1	84
Cc1ccccc1NC(=O)c1ccccc1O	-118*
Cc1ccc(SCC(=O)c2c(C)nc3ccccn23)cc1	-85*
SMILES	aSyn 5UTR act
O=C(Nc1cccc(-c2cn3ccccc3n2)c1)c1cc2ccccc2oc1=O	-100*
O=C(NC1CCC(O)CC1)c1ccc(-c2ccc(Cl)cc2)o1 (stereo not given)	-112*
COc1ccc(C([O-])=Nc2ccc[n+](-c3nc4ccccc4nc3NS(=O)(=O)c3ccccc3)c2)cc1	84
O=C(Nc1ccccc1)c1cc2n(n1)C(C(F)(F)F)CC(C1CC1)N2 (stereo not given)	-168*
Cc1cccc(NC(=O)c2cnn3ccccc23)c1C	-85*
Cc1cccc(C(=O)N[C@H](C(=O)Nc2nc3ccccc3[nH]2)C(C)C)c1	96
CC1CCC2(CC1)NC(=O)N(NC(=O)CCl)C2=O (stereo not given)	-77*
O=C(Nc1cccc(F)c1)Nc1ccccn1	-153*
CCOC(=O)c1cc2c(nc1N)CC(C)(CC)OC2 (stereo not given)	-101*
